Data reported in article PMC9574860, “Chemical Toolkit for PARK7: Potent, Selective, and High-Throughput” (Journal of Medicinal Chemistry, 2022).
Out of some 7,900 compounds screened, about 400 (5.1%) showed an effect of 50% or more. The list comes from a sample in which strong results are over-represented; it also holds similar structures and randomly drawn compounds.

What follows are compounds tested against Parkinson's disease protein 7 (PARK7/DJ1) (human, UniProt Q99497) (assay: primary screen, percent inhibition; read as competition with a fluorescent probe by fluorescence polarization; higher = more effect of the substance). Conditions: 100 µM.
Parkinson's disease protein 7 (PARK7/DJ1), sequence (Q99497 whole entry, looked up, the tested form may be a part): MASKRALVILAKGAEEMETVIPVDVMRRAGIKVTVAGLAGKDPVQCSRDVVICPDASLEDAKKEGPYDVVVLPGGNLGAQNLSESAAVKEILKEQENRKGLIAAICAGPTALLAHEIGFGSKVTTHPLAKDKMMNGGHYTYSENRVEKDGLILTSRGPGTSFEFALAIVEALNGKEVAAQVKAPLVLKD
Procedure, shortened: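 Covalent fragments at 100 μM final were incubated 2 h with 0.2 μM PARK7, then 20 nM probe JYQ-107 added for a further 2 h. Fluorescence polarization read at 480/520 nm; relative FP loss versus reference controls gave remaining enzyme activity.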
For COc1ccccc1C(C)N(C)C(=O)CCl (centres unmarked), the Inhibition % was 31.5%.
Work on COc1ccc(CS(=O)(=O)F)cc1[N+](=O)[O-] yielded an Inhibition % of 18.4%.
Work on C=C(C(=O)O)c1ccccc1F yielded an Inhibition % of 3.02%.
With Cc1ccc(Oc2ccc(NC(=O)CCl)cc2)cc1 the Inhibition % was 36.3%.
For O=C(C1CCOCC1)N1CCC(S(=O)(=O)F)C1 (centres unmarked), the Inhibition % was 19.5%.
O=C1CC2(CCN(Cc3ccc(Cl)cc3Cl)CC2)N1 showed an Inhibition % of -1.16%.
With N#Cc1ncccc1OCCc1ccccc1 the Inhibition % was 13.6%.
With O=S(=O)(F)c1cccc(S(=O)(=O)Nc2ncccn2)c1 the Inhibition % was 16.8%.
In the case of COc1cc(C(=O)O)ccc1S(=O)(=O)F, the Inhibition % is reported as 31.2%.
For O=C(NCc1ccc2c(c1)OCO2)n1ccnc1, the Inhibition % was 99.9%.
Work on O=C1NC(=O)C(CCS)N1 (centres unmarked) yielded an Inhibition % of 26.8%.
O=C1OCCC1Sc1ncnc2ccccc12 (centres unmarked) gave an Inhibition % of 54.5%.
O=C(CCl)Nc1ccc(C(=O)O)cc1 showed an Inhibition % of 25.9%.
Work on O=C(O)C=CC(=O)Nc1ccc(F)cc1 yielded an Inhibition % of 7.34%.
For O=C(O)c1ccc(NS(=O)(=O)C=Cc2ccccc2)cc1, the Inhibition % was 6.88%.
With CN(Cc1ccc(Cl)cc1)C(=O)CCl the Inhibition % was 48.5%.
CC1CC(Sc2cnccn2)C(=O)O1 (centres unmarked) was tested, and the Inhibition % was 48.8%.
O=C(O)C(S)c1ccccc1 (centres unmarked) gave an Inhibition % of 89.9%.
For CC1CC(N2CCCCC2Cn2cncn2)C(=O)O1 (centres unmarked), the Inhibition % was 1.57%.
Compound O=C(O)c1cc(S(=O)(=O)F)cs1 has an Inhibition % of 90%.
With O=C(CCl)N1c2ccccc2OCC1c1ccccc1 (centres unmarked) the Inhibition % was 28.9%.
Work on COCc1n[nH]c(=O)o1 yielded an Inhibition % of 2.07%.
Compound Cn1cc(NC(=O)CN2CCSC2=O)cn1 has an Inhibition % of 71.6%.
Work on O=S(=O)(F)c1ccc(Cl)cc1 yielded an Inhibition % of 27%.
CCC(=O)Nc1ccc(C(=O)CCl)cc1 showed an Inhibition % of 4.09%.
O=C(Nc1cccc(S(=O)(=O)F)c1)C1CCCC1 was tested, and the Inhibition % was 99.8%.
C=CC(=O)Nc1cccc(NC(C)=O)n1 showed an Inhibition % of -0.654%.
C=CC(=O)N1CC23CCCCC2(COC3)C1 (centres unmarked) was tested, and the Inhibition % was 8.4%.
Work on Cc1cc(=O)oc2cc(OCC3CO3)ccc12 (centres unmarked) yielded an Inhibition % of 7.44%.
N#Cc1cccc(NC[C@H]2CCO[C@@H]2c2ccccc2)n1 gave an Inhibition % of 3%.
For Cc1ccsc1-c1nnc(NC(=O)CCl)o1, the Inhibition % was 10.8%.
With O=C(c1cccs1)N1CCCC(CS(=O)(=O)F)C1 (centres unmarked) the Inhibition % was 90.1%.
With CN(C)c1ccc(NS(=O)(=O)C=Cc2ccccc2)cn1 the Inhibition % was 69.9%.
O=C(CCl)NCCc1ccc2c(c1)OCCO2 showed an Inhibition % of 47.9%.
Cc1nn(-c2ccccc2)c(O)c1C(=O)CCl was tested, and the Inhibition % was 64.4%.
In the case of O=C(CCl)NCC(=O)N1CCCC1, the Inhibition % is reported as 2.12%.
Work on N#Cc1cc(Cl)ccn1 yielded an Inhibition % of 52.6%.
C=CC(=O)N(CC)C1CCS(=O)(=O)C1 (centres unmarked) gave an Inhibition % of -4.06%.
CCC(=O)N1CCCC1C1CCCN1C1CCOC1=O (centres unmarked) showed an Inhibition % of 8.79%.
With COCc1ncsc1C(=O)Nc1cccc(S(=O)(=O)F)c1 the Inhibition % was 8.52%.
Work on COc1cc(NC(=O)CCl)c(Cl)cc1C(=O)O yielded an Inhibition % of 13.3%.
CN(C(=O)CCl)C1CCS(=O)(=O)C1 (centres unmarked) gave an Inhibition % of 8.14%.
For CN(Cc1cc(C#N)ccc1F)C(=O)CCl, the Inhibition % was 50.3%.
C=CC(=O)NCCN(C)C1CCCCC1 showed an Inhibition % of 10.8%.
CN(Cc1ccc(OC(F)F)cc1)C(=O)CCl was tested, and the Inhibition % was 51.1%.
Cc1nc(C=CC(=O)N2CCC(C)(C(=O)O)C2)cs1 (centres unmarked) gave an Inhibition % of 5.72%.
In the case of COc1cc(S(=O)(=O)F)ccc1O, the Inhibition % is reported as 17.3%.
Cc1cc(C(=O)CCl)c(C)n1-c1ccon1 gave an Inhibition % of 82.8%.
O=C(CCl)Nc1ccccc1S(=O)(=O)C(F)F was tested, and the Inhibition % was 6.1%.
N#Cc1nccnc1SC1CCCC1 showed an Inhibition % of 6.92%.
COC(=O)c1ccc(S(=O)(=O)F)cc1F showed an Inhibition % of 4.21%.
Compound COc1ccc(CS(=O)(=O)F)cc1 has an Inhibition % of 88.4%.
With O=C1OCCC1Sc1ncnc2ccsc12 (centres unmarked) the Inhibition % was 3.13%.
Work on C=CC(=O)Nc1nsc(N2CCCC2)n1 yielded an Inhibition % of 16%.
Work on Cc1cc(C(=O)CCl)c(C)n1CC(N)=O yielded an Inhibition % of 4.29%.
Work on N#CC(=Cc1ccc(F)cc1)C(=O)O yielded an Inhibition % of 2.9%.
In the case of C=CC(=O)NC1CC(OCC)C12CCCCC2 (centres unmarked), the Inhibition % is reported as 4.59%.
With CCN(C(=O)Cn1cnc(C#N)n1)C1=CCCCC1 the Inhibition % was 6.47%.
For Cc1ccc(C)c(C(=O)Cn2cnc(C#N)n2)c1, the Inhibition % was -2.83%.
COc1ccc(CN(C)C(=O)CCl)cc1 showed an Inhibition % of 61.5%.
In the case of Cc1cc(C(=O)CCl)c(F)cc1F, the Inhibition % is reported as 5.96%.
C=CC(=O)NCc1c(C)noc1C showed an Inhibition % of 13.4%.
Compound CCCC(C#N)NS(=O)(=O)c1cccc(S(=O)(=O)F)c1 (centres unmarked) has an Inhibition % of 96.8%.
N#Cc1nc(F)ccc1O showed an Inhibition % of 55.2%.
CC1CCC2(CC1)NC(=O)N(CC=CCl)C2=O (centres unmarked) showed an Inhibition % of -0.501%.
With O=S(=O)(F)CCn1nnc(-c2ccccc2)n1 the Inhibition % was 35.7%.
With C=CC(=O)NCc1cccc(C(=O)NC(C)(C)C)c1 the Inhibition % was 9.53%.
O=C(C=Cc1cnc2ccccc2n1)N1CCCCC1 showed an Inhibition % of 9.55%.
Cn1cc(NS(=O)(=O)c2cccc(S(=O)(=O)F)c2)ccc1=O was tested, and the Inhibition % was 103%.
O=C(CN1CCSC1=O)NC1CCN2CCCCC12 (centres unmarked) showed an Inhibition % of 10.2%.
CCn1c(C)cc(C(=O)Cn2cnc(C#N)n2)c1C showed an Inhibition % of 0.239%.
In the case of CC1(C)OB(c2ccc(OCCS(C)(=O)=O)cc2)OC1(C)C, the Inhibition % is reported as -1.19%.
Cc1csc(N(C(=O)CCl)c2ccccc2)n1 showed an Inhibition % of 87.3%.
C=CC(=O)N1CCOCC1c1c(C)nn(C)c1C (centres unmarked) was tested, and the Inhibition % was 12.6%.
With Cl.O=S(=O)(F)C1CCCNC1 (centres unmarked) the Inhibition % was 8.33%.
C=CC(=O)N1CCN(CC(C)C)C(=O)C1 gave an Inhibition % of 0.18%.
With COc1ccc(Cl)cc1C(=O)NNC(=O)CCl the Inhibition % was 29.8%.
Compound O=S(=O)(F)c1ccc(S(=O)(=O)Nc2ccncc2)cc1 has an Inhibition % of 8.89%.
Work on Cc1ccccc1N1CCN(C(=O)n2ccnc2)CC1 yielded an Inhibition % of 8.38%.
Work on C=CC(=O)NCCc1ccc(F)cn1 yielded an Inhibition % of -26.8%.
For C=CC(=O)NC1COCc2ccccc21 (centres unmarked), the Inhibition % was 9.84%.
In the case of C=CC(=O)NCc1ccnc(C)n1, the Inhibition % is reported as 7.47%.
COc1ccc(NC(=O)NC(=O)CCl)cc1 gave an Inhibition % of 1.55%.
Compound CC1(C)OB(c2cccc(OC(F)F)c2)OC1(C)C has an Inhibition % of 3.49%.
N#CCCN(C(=O)CCl)c1ccccc1F gave an Inhibition % of 33.7%.
N#CC1(NS(=O)(=O)c2ccc(S(=O)(=O)F)cc2)CCC1 was tested, and the Inhibition % was 31.4%.
Work on N#Cc1cc(N)c2ccccc2n1 yielded an Inhibition % of 10.9%.
COC(C)c1cccc(NC(=O)c2cccnc2S)c1 (centres unmarked) gave an Inhibition % of 4.97%.
In the case of COc1ccccc1CS, the Inhibition % is reported as 1.46%.
Work on O=C(CCl)C1CCCN1C(=O)C(F)(F)F (centres unmarked) yielded an Inhibition % of 80.8%.
In the case of COc1c(C)cc(S(=O)(=O)n2nc(C)cc2C)c(C)c1C, the Inhibition % is reported as 7.42%.
Compound CCOc1cc(C)c(C)cc1S(=O)(=O)n1ccnc1C has an Inhibition % of 2.71%.
O=C(CN1C(=O)CCC1=O)Nc1cccc(Cl)c1 was tested, and the Inhibition % was 7.52%.
CCCc1cc(=O)[nH]c(S)n1 was tested, and the Inhibition % was 8.86%.
In the case of CCN(CC)S(=O)(=O)c1cc(NC(=O)CCl)ccc1C, the Inhibition % is reported as 7.16%.
With CS(=O)(=O)NC1CCCN(C(=O)C=Cc2cccnc2)C1 (centres unmarked) the Inhibition % was 5.3%.
Work on Cc1cn2c(C=C(C#N)c3ccccn3)c(C)nc2s1 yielded an Inhibition % of 13.6%.
Compound CC1(C)C2CC=C(COCC3CO3)C1C2 (centres unmarked) has an Inhibition % of 3.87%.
Work on C=CC(=O)N1CCC(c2ccnn2C)CC1 yielded an Inhibition % of 4.28%.
Compound Cc1ccc(NC(=O)CN2CCSC2=O)cc1C has an Inhibition % of 1.36%.
Work on CN(C(=O)CCl)c1ccccc1 yielded an Inhibition % of 79.7%.
For O=C(CCl)Nc1cccc(S(=O)(=O)N=C2CCCN2)c1, the Inhibition % was 18.3%.
Work on CN(C)c1ccc(CNC(=O)n2ccnc2)cc1 yielded an Inhibition % of 97%.
Work on O=C(CCl)c1ccc(F)cc1 yielded an Inhibition % of 32.3%.
Cc1ccc(NC(=O)C(C#N)=Cc2cn(C)cn2)c(C)c1 showed an Inhibition % of 10.3%.
For C=CC(=O)N1CCC(c2ncno2)CC1, the Inhibition % was 9.72%.
With O=C(O)c1ccnc(S)c1 the Inhibition % was 11.8%.
In the case of Cc1cc(C(=O)Nc2cccc(S(=O)(=O)F)c2)nn1C(C)(C)C, the Inhibition % is reported as 32.8%.
For O=C(CCl)N1c2ccccc2Sc2ccc(Cl)cc21, the Inhibition % was 6.3%.
N#Cc1ccc(N2CCc3sccc3C2)cn1 gave an Inhibition % of 27.1%.
O=C(CCl)NCC#Cc1ccccc1 gave an Inhibition % of 1.08%.
Cn1cc(NS(=O)(=O)c2ccc(S(=O)(=O)F)cc2)cn1 gave an Inhibition % of 33%.
C=CC(=O)NC(NC(=O)C=C)c1ccccc1F showed an Inhibition % of 14.4%.
Compound COC(=O)C1CC(S(=O)(=O)F)CN1C(=O)c1cccs1 (centres unmarked) has an Inhibition % of 11%.
Compound O=C(CCl)Nc1ccc2ccccc2c1 has an Inhibition % of 55.8%.
In the case of O=C(CCl)Nc1cccc2ncccc12, the Inhibition % is reported as 40.3%.
With O=S(=O)(F)c1ccccc1C(F)(F)F the Inhibition % was 11.3%.
Work on CC(CC#N)Sc1ccccc1NC(=O)CCl (centres unmarked) yielded an Inhibition % of 10.5%.
C=CC(=O)N1CCN(C(=O)c2cccc(Cl)c2)CC1 was tested, and the Inhibition % was 4.01%.
CN1CCOC(CNS(=O)(=O)C=Cc2ccccc2)C1 (centres unmarked) showed an Inhibition % of 6.48%.
In the case of Cc1ccc(Oc2ccc(Cl)cc2NC(=O)CCl)cc1, the Inhibition % is reported as 2.17%.
Work on O=C(CCl)NCc1cccs1 yielded an Inhibition % of 3.94%.
Cn1cnc(NS(=O)(=O)c2ccc(S(=O)(=O)F)cc2)n1 gave an Inhibition % of 5.05%.
Work on Cc1ccc(C)c(S(=O)(=O)n2nc(C)cc2C)c1 yielded an Inhibition % of 1.62%.
Work on COc1cncc(C#N)n1 yielded an Inhibition % of 9.79%.
Work on N#Cc1ncn(CC(=O)N2CCc3sccc3C2)n1 yielded an Inhibition % of 10.8%.
Nc1cccnc1S was tested, and the Inhibition % was 101%.
With O=C(Nc1ccc(Cl)cc1)N1CCCCC1C1OCCO1 (centres unmarked) the Inhibition % was 5.3%.
In the case of CCn1cc(CCCl)cn1, the Inhibition % is reported as 5.4%.
Compound O=S(=O)(C=Cc1ccccc1)NC1CCCn2ncnc21 (centres unmarked) has an Inhibition % of 12.3%.
Work on C=CC(=O)NCC1(C)CC(F)(F)C1 yielded an Inhibition % of 5.99%.
Compound C=CC(=O)Nc1ccccc1CN1CCOCC1 has an Inhibition % of 8.41%.
Cc1cc(S(=O)(=O)F)ccc1C(=O)O was tested, and the Inhibition % was 85.1%.
For Cc1ccc(NC(=O)CN2CCSC2=O)cc1F, the Inhibition % was 3.32%.
